A number with no mark means an inactive call. A call without a number means that no potency is given here. Activity calls are given as the source filed them. Calls come from the whole dose curve.
target: Gonadotropin-releasing hormone receptor (Homo sapiens) (UniProt P30968); assay: Human gonadotropin-releasing hormone receptor (GnRHR) small molecule agonists, calcium flux assay in GnRHR-HEK293 cells (AID 1920063); conditions: calcium flux fluorescence, agonist mode; series mostly up to 57.6 µM; note: nearly all actives have a fitted effect of over 35% in size
Description: National Center for Advancing Translational Sciences [NCATS]
Division of Preclinical Innovation [DPI]
U.S. Environmental Protection Agency [EPA]
National Institutes of Environmental Health Sciences [NIEHS]
National Toxicology Program [NTP]
U.S. Food and Drug Administration [FDA]
Gonadotropin-releasing hormone receptor (GnRHR) is a G-protein-coupled receptor (GPCR) and acts (through phospholipase C) to increase intracellular inositol trisphosphate and then release intracellular calcium stores. Cell-based GnRHR-Hek293 calcium influx assay is using HEK293 cells that have been genetically engineered to express the human GnRHR, which activity can be measured by calcium signaling. A compound/drug can activate (agonist) GnRHR that can be monitored by levels of intracellular calcium.
GnRHR-HEK293 cells developed by Codex Corp contain human GnRHR reporter gene, which was stably integrated into HEK 293 cells. The compound activation can be detected by fluorescence intensity via calcium flux assay. This cell line has been used to screen the Tox21 10K compound library to identify GnRHR agonists.
GnRHR-Hek293 cells were dispensed at 1500cells/4uL/well in 1536-well black wall/clear bottom plates using a multidrop dispenser. After the assay plates were incubated at a 37 C/5% CO2 incubator for 18 hours, 4 uL of Calcium Dye Solution was added to each well. The plates were incubated at 37 C for 1 hour. For agonist mode, 23 nL of compounds dissolved in DMSO, positive controls or DMSO only was transferred to the assay plate by a pin tool station. The fluorescence intensity in the plates was measured using FDSS 7000EX kinetic plate reader with a filter set of Ex/Em=480/540 for 3 min at 1 sec intervals. Each test compound was measured at 15 concentrations and in triplicates.

Chain of Gonadotropin-releasing hormone receptor (Homo sapiens) (P30968 whole entry, looked up): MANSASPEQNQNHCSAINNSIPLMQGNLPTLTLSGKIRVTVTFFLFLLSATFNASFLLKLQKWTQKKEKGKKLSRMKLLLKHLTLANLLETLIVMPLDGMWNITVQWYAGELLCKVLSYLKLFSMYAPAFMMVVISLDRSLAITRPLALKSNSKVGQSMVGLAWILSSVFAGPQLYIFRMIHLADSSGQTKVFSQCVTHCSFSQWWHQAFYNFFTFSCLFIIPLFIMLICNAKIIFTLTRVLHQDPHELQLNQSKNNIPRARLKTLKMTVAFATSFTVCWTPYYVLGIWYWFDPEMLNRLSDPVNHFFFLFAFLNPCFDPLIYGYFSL

Question: `O=C(Oc1ccccc1C(=O)O)c1ccccc1O` was tested. Which Potency did it give?
Answer: Its Potency is “inactive”.

Question: Which Potency does the source give for `CCOC(=O)CS` here?
Answer: Its Potency is “inactive”.

Question: Which Potency does the source give for `Cc1ccc(S(=O)(=O)NC(=O)NN2CC3CCCC3C2)cc1` (stereo not given) here?
Answer: The Potency was “inactive”.

Question: How did the Potency turn out when `O=C(OCCCCCOC(=O)c1ccccc1)c1ccccc1` was run?
Answer: Its Potency is “inactive”.

Question: Which Potency does the source give for `C=CS(=O)(=O)O` here?
Answer: Its Potency is “inactive”.

Question: Which activity change does the source give for `CCCCCCCCCCCCS(=O)(=O)Cl` here?
Answer: Its activity change is 1.68% [at 11.8 µM, stronger effect = higher value].

Question: `O=C(C1CCCCC1)N1CC(=O)N2CCCc3ccccc3C2C1` (stereo not given) was tested. Which Potency did it give?
Answer: The Potency was “inactive”.

Question: For `O=C1c2ccccc2C(=O)C1(O)O`, which Potency is on record?
Answer: The Potency was “inactive”.

Question: For `CCN(CC)C(=O)Nc1ccc(OCC(O)CNC(C)(C)C)c(C(C)=O)c1` (stereo not given), which Potency is on record?
Answer: The Potency was “inactive”.

Question: How did the Potency turn out when `Cc1ccc(C=O)s1` was run?
Answer: The Potency was “inactive”.

Question: Which Potency does the source give for `COc1ccc(-c2coc3cc(O)ccc3c2=O)cc1` here?
Answer: Its Potency is “inactive”.

Question: With `CN1CCN(c2cc3c(cc2F)c(=O)c(C(=O)O)cn3-c2ccc(F)cc2)CC1` as the compound, how does the Potency read?
Answer: Its Potency is “inactive”.

Question: For `ClC(Cl)(Br)Br`, which Potency is on record?
Answer: The Potency was “inactive”.

Question: How did the activity change turn out when `N[C@@H](COP(=O)(O)O)C(=O)O` was run?
Answer: Its activity change is 0.11% [at 11.8 µM, stronger effect = higher value].

Question: How did the Potency turn out when `COc1ccccc1N1CCN(CC(O)COc2cc(OC)c(OC)c(OC)c2)CC1` (stereo not given) was run?
Answer: Its Potency is “inactive”.

Question: For `Clc1cccnc1`, which Potency is on record?
Answer: The Potency was “inactive”.

Question: How did the Potency turn out when `COC(=O)c1cc(C(=O)OC)cc(S(=O)(=O)O)c1` was run?
Answer: Its Potency is “inactive”.

Question: Which Potency does the source give for `N#Cc1c(F)cccc1F` here?
Answer: Its Potency is “inactive”.

Question: With `C=C(C)C(=O)OCC1CCCO1` (stereo not given) as the compound, how does the Potency read?
Answer: The Potency was “inactive”.

Question: For `Cc1cccc(C)c1C`, which Potency is on record?
Answer: Its Potency is “inactive”.

Question: For `Cc1cc(CCCOc2c(C)cc(-c3noc(C(F)(F)F)n3)cc2C)on1`, which Potency is on record?
Answer: The Potency was “inactive”.

Question: How did the Potency turn out when `C=CC(=O)OCC(O)COc1ccccc1` (stereo not given) was run?
Answer: Its Potency is “inactive”.

Question: With `ClC1=C(Cl)C1(Cl)Cl` as the compound, how does the Potency read?
Answer: The Potency was “inactive”.

Question: `CC1=CC(=O)CC(C)(C)C1=O` was tested. Which Potency did it give?
Answer: Its Potency is “inactive”.

Question: Which Potency does the source give for `C=C(C)c1ccccc1` here?
Answer: Its Potency is “inactive”.

Question: Which Potency does the source give for `CCCCCCCCCCCCCCCCCCO` here?
Answer: The Potency was “inactive”.

Question: How did the Potency turn out when `CCC1CO1` (stereo not given) was run?
Answer: The Potency was “inactive”.

Question: For `COC(=O)c1ccc(NC(C)=O)cc1OC`, which Potency is on record?
Answer: The Potency was “inactive”.

Question: How did the Potency turn out when `OC1CCC(C2CCCCC2)CC1` (stereo not given) was run?
Answer: Its Potency is “inactive”.

Question: With `c1ccc(CCNc2nc(-c3ccccc3)cs2)cc1` as the compound, how does the Potency read?
Answer: The Potency was “inactive”.

Question: Which Potency does the source give for `Cc1cccc(C(C)(C)C)c1O` here?
Answer: Its Potency is “inactive”.

Question: With `CC[C@@H](CO)NCCN[C@@H](CC)CO` as the compound, how does the Potency read?
Answer: The Potency was “inactive”.

Question: `O=C(NCCN1CCOCC1)c1ccc(Cl)cc1` was tested. Which Potency did it give?
Answer: The Potency was “inactive”.

Question: `CCC(C(=O)O)c1ccc(N2Cc3ccccc3C2=O)cc1` (stereo not given) was tested. Which Potency did it give?
Answer: Its Potency is “inactive”.

Question: For `O=C(O)c1cccc(-c2noc(-c3ccccc3F)n2)c1`, which Potency is on record?
Answer: Its Potency is “inactive”.

Question: `Cc1cc(S(=O)(=O)O)ccc1N=Nc1c(O)ccc2ccccc12` was tested. Which Potency did it give?
Answer: The Potency was “inactive”.

Question: `CC/C(=C\C(=N/O)C(N)=O)C(C)[N+](=O)[O-]` (stereo not given) was tested. Which Potency did it give?
Answer: Its Potency is “inactive”.

Question: For `CCCCCCCC/C=C\CCCCCCCCCCCC(=O)O`, which Potency is on record?
Answer: The Potency was “inactive”.

Question: How did the Potency turn out when `CCOC(=O)OCC/C(SC(=O)OCC)=C(\C)N(C=O)Cc1cnc(C)nc1N` was run?
Answer: Its Potency is “inactive”.

Question: For `CCCC(C)C`, which Potency is on record?
Answer: Its Potency is “inactive”.
